The source of these data is ChEMBL document CHEMBL1961873, “Compounds: GSK PKIS; Assays: Nanosyn kinase panel” (2012).

Assay [1] concerns the target T1, Serine/threonine-protein kinase Nek9 (Homo sapiens) (UniProt Q8TD19).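 Note: each value is a mean percent inhibition of NEK9.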
T1 sequence (whole entry): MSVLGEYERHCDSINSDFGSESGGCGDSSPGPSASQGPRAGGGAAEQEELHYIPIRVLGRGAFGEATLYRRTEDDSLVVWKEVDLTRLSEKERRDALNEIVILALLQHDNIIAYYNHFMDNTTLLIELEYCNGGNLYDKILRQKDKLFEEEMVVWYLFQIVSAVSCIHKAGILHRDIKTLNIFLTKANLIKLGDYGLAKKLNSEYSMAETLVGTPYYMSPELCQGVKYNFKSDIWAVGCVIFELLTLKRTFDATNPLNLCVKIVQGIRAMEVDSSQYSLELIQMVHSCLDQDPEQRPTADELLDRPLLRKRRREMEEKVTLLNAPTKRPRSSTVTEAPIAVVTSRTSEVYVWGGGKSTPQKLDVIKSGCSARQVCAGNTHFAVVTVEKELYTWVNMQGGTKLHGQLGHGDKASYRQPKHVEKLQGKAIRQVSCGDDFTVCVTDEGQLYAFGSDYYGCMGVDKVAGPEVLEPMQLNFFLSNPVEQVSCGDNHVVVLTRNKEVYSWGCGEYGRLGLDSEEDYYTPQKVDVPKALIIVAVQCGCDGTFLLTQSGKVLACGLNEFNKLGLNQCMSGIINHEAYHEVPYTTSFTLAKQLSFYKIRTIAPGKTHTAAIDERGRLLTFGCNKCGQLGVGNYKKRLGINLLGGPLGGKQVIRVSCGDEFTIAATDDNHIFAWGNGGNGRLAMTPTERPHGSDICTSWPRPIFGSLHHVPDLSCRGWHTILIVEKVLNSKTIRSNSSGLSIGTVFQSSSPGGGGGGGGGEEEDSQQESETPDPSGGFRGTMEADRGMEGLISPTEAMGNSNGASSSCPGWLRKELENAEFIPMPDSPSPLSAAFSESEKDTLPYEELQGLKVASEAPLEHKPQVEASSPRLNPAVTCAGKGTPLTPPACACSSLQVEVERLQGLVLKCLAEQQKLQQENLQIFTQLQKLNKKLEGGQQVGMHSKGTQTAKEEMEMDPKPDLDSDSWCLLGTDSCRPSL
Particulars: at 1 µM.

In assay [2] the target is Serine/threonine-protein kinase PLK1 (Homo sapiens) (UniProt P53350). As to conditions: at 0.1 µM.
Sequence of Serine/threonine-protein kinase PLK1 (Homo sapiens) (P53350 whole entry): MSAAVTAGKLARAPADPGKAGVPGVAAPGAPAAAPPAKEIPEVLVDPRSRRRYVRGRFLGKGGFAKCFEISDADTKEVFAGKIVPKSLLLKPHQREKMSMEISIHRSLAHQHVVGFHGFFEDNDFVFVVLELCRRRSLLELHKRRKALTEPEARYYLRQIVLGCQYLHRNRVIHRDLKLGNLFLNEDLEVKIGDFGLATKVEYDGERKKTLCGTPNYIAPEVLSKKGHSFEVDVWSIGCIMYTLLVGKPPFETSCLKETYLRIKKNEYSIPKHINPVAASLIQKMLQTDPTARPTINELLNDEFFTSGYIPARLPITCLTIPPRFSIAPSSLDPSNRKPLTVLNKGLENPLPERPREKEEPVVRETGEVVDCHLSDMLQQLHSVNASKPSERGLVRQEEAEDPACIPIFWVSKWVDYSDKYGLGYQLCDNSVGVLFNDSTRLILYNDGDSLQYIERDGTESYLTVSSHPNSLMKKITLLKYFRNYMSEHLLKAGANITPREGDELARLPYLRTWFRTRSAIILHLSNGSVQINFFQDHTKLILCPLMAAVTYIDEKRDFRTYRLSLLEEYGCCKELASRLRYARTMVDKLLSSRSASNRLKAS
Assay [3] shares this target. Particulars: at 1 µM.
Assay [4] has as its target T2, Dual specificity protein kinase TTK (Homo sapiens) (UniProt P33981).
T2 sequence (whole entry): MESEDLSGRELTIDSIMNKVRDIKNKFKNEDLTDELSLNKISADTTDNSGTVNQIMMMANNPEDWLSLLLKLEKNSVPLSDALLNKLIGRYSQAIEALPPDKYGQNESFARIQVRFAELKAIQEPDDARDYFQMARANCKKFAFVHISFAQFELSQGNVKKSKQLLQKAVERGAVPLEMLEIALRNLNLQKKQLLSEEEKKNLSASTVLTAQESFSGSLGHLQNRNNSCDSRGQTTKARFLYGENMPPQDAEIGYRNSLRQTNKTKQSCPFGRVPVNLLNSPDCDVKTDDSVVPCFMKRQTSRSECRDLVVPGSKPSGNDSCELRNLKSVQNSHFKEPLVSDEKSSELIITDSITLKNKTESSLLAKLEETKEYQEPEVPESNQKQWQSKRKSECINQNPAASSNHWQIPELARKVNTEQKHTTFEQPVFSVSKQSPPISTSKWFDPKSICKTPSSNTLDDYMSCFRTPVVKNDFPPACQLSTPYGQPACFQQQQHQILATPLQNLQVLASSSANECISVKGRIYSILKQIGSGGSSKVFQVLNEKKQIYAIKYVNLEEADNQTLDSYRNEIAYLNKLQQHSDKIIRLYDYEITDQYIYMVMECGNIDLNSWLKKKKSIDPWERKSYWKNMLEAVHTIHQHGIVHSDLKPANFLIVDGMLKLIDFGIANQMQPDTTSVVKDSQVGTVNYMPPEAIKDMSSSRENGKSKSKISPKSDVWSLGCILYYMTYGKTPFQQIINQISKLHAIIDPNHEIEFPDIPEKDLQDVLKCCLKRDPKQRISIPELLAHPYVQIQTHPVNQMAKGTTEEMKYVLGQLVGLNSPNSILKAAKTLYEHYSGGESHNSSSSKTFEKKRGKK
Particulars: at 0.1 µM.

In assay [5] the test system is T3, Receptor-type tyrosine-protein kinase FLT3 (Homo sapiens), P36888 [D835Y].
T3 sequence (whole entry): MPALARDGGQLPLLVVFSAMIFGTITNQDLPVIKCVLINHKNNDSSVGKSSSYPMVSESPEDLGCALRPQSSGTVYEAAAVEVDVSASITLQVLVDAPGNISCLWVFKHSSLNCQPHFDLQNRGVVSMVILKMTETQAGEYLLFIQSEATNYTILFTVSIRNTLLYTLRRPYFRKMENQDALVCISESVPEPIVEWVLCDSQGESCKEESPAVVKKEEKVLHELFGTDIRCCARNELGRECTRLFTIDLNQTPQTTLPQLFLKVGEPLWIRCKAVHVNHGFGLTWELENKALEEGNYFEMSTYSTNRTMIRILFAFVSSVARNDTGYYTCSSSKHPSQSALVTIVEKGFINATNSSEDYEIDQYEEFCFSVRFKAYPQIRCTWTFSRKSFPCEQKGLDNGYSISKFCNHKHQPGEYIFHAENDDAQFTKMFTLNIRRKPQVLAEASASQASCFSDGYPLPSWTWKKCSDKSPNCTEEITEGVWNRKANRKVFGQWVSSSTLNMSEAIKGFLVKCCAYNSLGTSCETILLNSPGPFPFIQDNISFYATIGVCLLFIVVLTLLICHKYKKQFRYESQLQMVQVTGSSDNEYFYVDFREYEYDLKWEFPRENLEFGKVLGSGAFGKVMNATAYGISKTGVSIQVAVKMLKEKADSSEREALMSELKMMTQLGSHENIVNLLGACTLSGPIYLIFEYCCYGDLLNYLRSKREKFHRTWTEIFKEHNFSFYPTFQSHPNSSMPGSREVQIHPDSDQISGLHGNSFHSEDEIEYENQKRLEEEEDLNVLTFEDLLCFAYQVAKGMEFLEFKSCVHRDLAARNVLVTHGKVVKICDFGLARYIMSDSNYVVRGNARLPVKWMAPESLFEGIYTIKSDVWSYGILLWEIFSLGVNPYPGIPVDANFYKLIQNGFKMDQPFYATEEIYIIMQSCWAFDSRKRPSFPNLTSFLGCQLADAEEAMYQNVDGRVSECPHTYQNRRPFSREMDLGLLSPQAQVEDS
Particulars: at 1 µM.

Assay [6] deals with Vascular endothelial growth factor receptor 3 (Homo sapiens) (UniProt P35916). As to conditions: at 0.1 µM.
Sequence of Vascular endothelial growth factor receptor 3 (Homo sapiens) (P35916 whole entry): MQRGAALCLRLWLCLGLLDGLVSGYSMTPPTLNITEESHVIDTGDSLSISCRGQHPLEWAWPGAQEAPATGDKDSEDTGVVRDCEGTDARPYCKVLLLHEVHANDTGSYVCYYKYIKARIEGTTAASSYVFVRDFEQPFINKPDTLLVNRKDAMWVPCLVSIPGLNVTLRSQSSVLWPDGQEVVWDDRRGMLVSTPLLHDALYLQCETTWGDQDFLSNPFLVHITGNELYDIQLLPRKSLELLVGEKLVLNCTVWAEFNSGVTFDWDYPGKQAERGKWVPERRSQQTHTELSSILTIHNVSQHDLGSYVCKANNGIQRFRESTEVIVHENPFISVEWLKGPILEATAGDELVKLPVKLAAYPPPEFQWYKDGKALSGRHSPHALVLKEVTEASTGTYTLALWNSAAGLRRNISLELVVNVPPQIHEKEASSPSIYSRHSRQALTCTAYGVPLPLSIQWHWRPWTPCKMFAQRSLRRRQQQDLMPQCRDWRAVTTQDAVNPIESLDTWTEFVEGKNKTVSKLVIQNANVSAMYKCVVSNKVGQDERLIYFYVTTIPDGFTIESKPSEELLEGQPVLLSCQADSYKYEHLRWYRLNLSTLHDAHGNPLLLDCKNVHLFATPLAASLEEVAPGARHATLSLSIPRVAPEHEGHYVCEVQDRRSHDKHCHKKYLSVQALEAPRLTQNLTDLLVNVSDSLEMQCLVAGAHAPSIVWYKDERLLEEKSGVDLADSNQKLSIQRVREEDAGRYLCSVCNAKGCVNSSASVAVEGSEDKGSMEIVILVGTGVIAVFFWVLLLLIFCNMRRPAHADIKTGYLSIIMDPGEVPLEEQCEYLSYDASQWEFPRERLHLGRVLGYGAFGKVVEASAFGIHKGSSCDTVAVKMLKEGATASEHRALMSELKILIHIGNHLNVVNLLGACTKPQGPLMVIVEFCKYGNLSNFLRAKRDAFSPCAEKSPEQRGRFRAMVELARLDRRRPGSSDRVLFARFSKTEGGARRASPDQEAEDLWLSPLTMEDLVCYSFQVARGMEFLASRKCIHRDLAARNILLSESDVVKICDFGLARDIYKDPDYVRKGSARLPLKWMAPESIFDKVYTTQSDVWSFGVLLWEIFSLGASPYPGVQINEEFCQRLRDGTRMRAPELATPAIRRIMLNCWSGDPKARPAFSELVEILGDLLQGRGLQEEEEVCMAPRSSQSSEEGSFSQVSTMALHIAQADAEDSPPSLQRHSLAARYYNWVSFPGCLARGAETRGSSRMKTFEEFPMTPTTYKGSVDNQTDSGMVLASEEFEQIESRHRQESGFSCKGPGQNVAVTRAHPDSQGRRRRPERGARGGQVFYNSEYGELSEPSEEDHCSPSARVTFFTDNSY
Assay [7] has the same target. As to conditions: at 1 µM.
The target in assay [8] is Macrophage colony-stimulating factor 1 receptor (Homo sapiens) (UniProt P07333). Particulars: at 0.1 µM.
Sequence of Macrophage colony-stimulating factor 1 receptor (Homo sapiens) (P07333 whole entry): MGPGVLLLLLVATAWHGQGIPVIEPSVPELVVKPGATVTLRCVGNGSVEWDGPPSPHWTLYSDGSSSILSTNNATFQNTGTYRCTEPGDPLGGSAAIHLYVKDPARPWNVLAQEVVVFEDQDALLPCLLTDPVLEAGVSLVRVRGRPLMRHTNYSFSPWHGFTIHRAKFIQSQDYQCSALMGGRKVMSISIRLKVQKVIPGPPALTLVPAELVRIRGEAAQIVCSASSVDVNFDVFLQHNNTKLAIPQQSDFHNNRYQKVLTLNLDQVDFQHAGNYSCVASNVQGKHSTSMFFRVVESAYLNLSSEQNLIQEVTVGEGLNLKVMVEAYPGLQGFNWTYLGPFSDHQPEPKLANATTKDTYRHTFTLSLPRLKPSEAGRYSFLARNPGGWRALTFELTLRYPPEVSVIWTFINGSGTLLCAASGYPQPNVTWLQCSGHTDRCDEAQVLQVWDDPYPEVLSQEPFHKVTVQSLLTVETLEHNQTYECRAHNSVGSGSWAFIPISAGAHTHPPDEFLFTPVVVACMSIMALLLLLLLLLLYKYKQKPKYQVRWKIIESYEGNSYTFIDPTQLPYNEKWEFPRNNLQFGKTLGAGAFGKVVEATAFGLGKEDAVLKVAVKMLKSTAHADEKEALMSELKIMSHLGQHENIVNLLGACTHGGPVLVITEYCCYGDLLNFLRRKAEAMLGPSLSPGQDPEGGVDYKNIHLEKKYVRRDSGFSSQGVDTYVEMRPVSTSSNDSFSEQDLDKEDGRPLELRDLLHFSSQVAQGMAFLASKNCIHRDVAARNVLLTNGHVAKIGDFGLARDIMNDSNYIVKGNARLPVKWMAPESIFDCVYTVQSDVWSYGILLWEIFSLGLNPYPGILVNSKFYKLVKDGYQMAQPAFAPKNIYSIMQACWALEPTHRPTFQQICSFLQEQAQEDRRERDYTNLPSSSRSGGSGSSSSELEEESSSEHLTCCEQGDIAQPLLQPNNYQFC
The target is the same in assay [9]. Particulars: at 1 µM.
In assay [10] the target is Tyrosine-protein kinase Fyn (Homo sapiens) (UniProt P06241). As to conditions: at 0.1 µM.
Sequence of Tyrosine-protein kinase Fyn (Homo sapiens) (P06241 2-537 limits assumed): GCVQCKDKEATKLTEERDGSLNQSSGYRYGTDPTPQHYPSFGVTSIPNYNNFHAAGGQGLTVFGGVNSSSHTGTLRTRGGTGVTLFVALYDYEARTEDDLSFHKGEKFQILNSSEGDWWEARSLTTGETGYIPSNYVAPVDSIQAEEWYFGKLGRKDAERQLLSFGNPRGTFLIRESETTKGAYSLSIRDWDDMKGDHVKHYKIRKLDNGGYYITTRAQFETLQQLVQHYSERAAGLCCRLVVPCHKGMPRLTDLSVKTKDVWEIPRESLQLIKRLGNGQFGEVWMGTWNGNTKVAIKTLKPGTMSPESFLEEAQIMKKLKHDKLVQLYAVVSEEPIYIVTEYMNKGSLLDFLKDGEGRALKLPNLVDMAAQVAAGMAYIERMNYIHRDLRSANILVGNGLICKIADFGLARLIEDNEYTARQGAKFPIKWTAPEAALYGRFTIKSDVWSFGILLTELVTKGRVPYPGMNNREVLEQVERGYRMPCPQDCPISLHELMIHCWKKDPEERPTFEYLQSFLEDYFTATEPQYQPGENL

Each structure is given as a SMILES string.

One may read the inhibition as the drop in the measured response relative to a control, in per cent. As to `N#Cc1c(NC(=O)c2ccc(F)cc2)sc2c1CCCC2`, the inhibition in assay [1] stood at 0.67%; in assay [2], 4.32%; in assay [3], 2.6%; in assay [4], 4.36%; in assay [5] it was 2.85%; in assay [6], 0.08%. The inhibition was -0.81% in assay [7], 0.56% in assay [8], -0.85% in assay [9] and -0.49% in [10].
Regarding `COc1ccc(-c2cc3c(N)ncnc3o2)cc1`, the inhibition is 2.28% in [1]; -1.11% in assay [2]; -1.15% in [3]; 0.22% in assay [4]; 1.63% in assay [5]; 0.51% in assay [6]. For the same molecule, the inhibition was found to be 4.44% in assay [7], 2.06% in assay [8], 17.9% in [9] and 0.82% in assay [10].
As to `CCn1c(-c2nonc2N)nc2c(C#CC(C)(C)O)nc(OC[C@H](N)c3ccccc3)cc21`, the inhibition in [1] worked out at 3.62%; in assay [2] it was 3.81%; in assay [3], 7.68%; in assay [4] it was 7.61%; in [5], 1.02%; in assay [6] it was 16.6%. For the same molecule, the inhibition in [7] was 62.6%; in assay [8], 3.84%; in [9], 5.51%; in assay [10] it was 2.39%.
As to `NC(=O)c1sc(-n2cnc3ccc(C(F)(F)F)cc32)cc1OCc1ccccc1Br`, the inhibition was 28.9% in assay [1]; 81.4% in [2]; 94.3% in [3]; 8.68% in assay [4]; 5.89% in assay [5]; -1.7% in assay [6]. The inhibition in assay [7] was 3.99%; in assay [8], 0.91%; in assay [9], 3.49%; in [10], 2.36%.
Take `COc1cccc(-n2ncc3c(N/N=C/c4ccc(F)cc4)ncnc32)c1`: the inhibition in assay [1] was 6.76%; in assay [2] it was 1.91%; in assay [3], 4.22%; in [4], 7.93%; in assay [5], 12.3%; in [6], 7.04%. The inhibition in assay [7] was found to be 6.84%; in [8] it was 6.04%; in assay [9] it was 5.69%; in assay [10], 8.43%.
For the molecule `O=S(=O)(CCNCc1ccc(-c2ccc3ncnc(Nc4ccc(OCc5cccc(F)c5)c(Cl)c4)c3c2)o1)c1ccccc1`, the inhibition was 4.64% in assay [1]; 6% in [2]; 5.8% in assay [3]; 7.34% in assay [4]; -1.66% in assay [5]; 4.59% in assay [6]. The inhibition is 7.11% in assay [7], 2.22% in [8], 8.85% in [9] and 2.58% in assay [10].
As to `CCn1c(-c2nonc2N)nc2c(C#CC(C)(C)O)ncc(OC3CCNCC3)c21`, the inhibition in [1] was 5.22%; in [2], 2.8%; in [3] it was 5%; in [4], 5.34%; in assay [5] it was 0.12%; in [6] it was 8.92%. Moreover, the inhibition in [7] turned out to be 26.6%; in assay [8], 1.2%; in assay [9], 2.92%; in assay [10], 1.53%.
Take `COc1ccc2c(-c3ccnc(Nc4cccc(OC(F)(F)F)c4)n3)cnn2n1`: the inhibition in [1] stood at 10.2%; in [2] it was 3.05%; in [3], 3.9%; in assay [4] it was 5.81%; in [5], 15.6%; in assay [6] it was 4.15%. Moreover, the inhibition was found to be 5.87% in assay [7], 7.22% in assay [8], 33.3% in [9] and 2.72% in [10].
